Measured values reported in PubChem BioAssay (NCATS).
Records with an inconclusive call do not appear. Unmarked numbers belong to inactive results. Activity calls are given as the source filed them. The call rests on the fitted dose curve; in most records, active means well fitted inhibition curve with a large enough effect; inconclusive means small, poorly fitted or top-dose-only effect; inactive means flat fitted curve, though single readings scatter.

test system: DIV30; experiment: qHTS profiling for inhibitors of Plasmodium falciparum proliferation (AID 504749); further: nearly all actives have a fitted effect of over 60% in size;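 on activity, negative = inhibition: 0% = DMSO vehicle and full inhibition = artemisinin control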; conditions: P. falciparum in erythrocytes, SYBR Green DNA, 72 h; series mostly up to 28.7 µM; activity, negative = inhibition: at the top concentration
How it was run: (§1)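 Readout was DNA-dye fluorescence from lysed cultures, ex 485/em 535 nm. Parasitized red cells had grown 72 h with compound; data scaled between 0.29 uM artemisinin and DMSO wells and corrected using vehicle-only plates.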
Potency means the concentration at half of the fitted maximal effect.

SMILES | Potency | activity, negative = inhibition
COc1cccc2c1C(=O)c1c(O)c3c(c(O)c1C2=O)C[C@@](O)(C(=O)CO)C[C@@H]3O[C@H]1C[C@H](N)[C@H](OC2CCCCO2)[C@H](C)O1 (stereo not given in full) | 6750 nM (active) | –
CCC(C(=O)O)C1CCC(C)C(C(C)C(O)C(C)C(=O)C(CC)C2OC3(C=CC(O)[C@@]4(CC[C@](C)(C5CC[C@@](O)(CC)C(C)O5)O4)O3)C(C)CC2C)O1 (stereo not given in full) | 478 nM (active) | –
Nc1nc2c(c(=O)[nH]1)N(C=O)[C@H](CNc1ccc(C(=O)N[C@@H](CCC(=O)O)C(=O)O)cc1)CN2 | – | -3.88% [at 12.8 µM]
COc1ccc([C@@H]2CNC(=O)C2)cc1OC1CCCC1 | – | 3.07% [at 12.8 µM]
OCC(O)C(O)C(O)CO (stereo not given) | – | 6.04%
COc1ccc2c(c1OC)C(=O)OC2[C@H]1c2c(cc3c(c2OC)OCO3)CCN1C (stereo not given in full) | – | -7.35%

test system: Dd2; experiment: as above; conditions: P. falciparum in erythrocytes, SYBR Green DNA, 72 h; series mostly up to 28.7 µM; activity, negative = inhibition: at the top concentration
How it was run: as §1

SMILES | Potency | activity, negative = inhibition
COc1cccc2c1C(=O)c1c(O)c3c(c(O)c1C2=O)C[C@@](O)(C(=O)CO)C[C@@H]3O[C@H]1C[C@H](N)[C@H](OC2CCCCO2)[C@H](C)O1 (stereo not given in full) | 2000 nM (active) | –
CCCCCCCCCCCC(CC1OC(=O)C1CCCCCC)OC(=O)C(CC(C)C)NC=O (stereo not given) | 794 nM (active) | –
CCC(C(=O)O)C1CCC(C)C(C(C)C(O)C(C)C(=O)C(CC)C2OC3(C=CC(O)[C@@]4(CC[C@](C)(C5CC[C@@](O)(CC)C(C)O5)O4)O3)C(C)CC2C)O1 (stereo not given in full) | 891 nM (active) | –
Nc1nc2c(c(=O)[nH]1)N(C=O)[C@H](CNc1ccc(C(=O)N[C@@H](CCC(=O)O)C(=O)O)cc1)CN2 | – | 0.142% [at 12.8 µM]
COc1ccc([C@@H]2CNC(=O)C2)cc1OC1CCCC1 | – | 2.14% [at 12.8 µM]
OCC(O)C(O)C(O)CO (stereo not given) | – | 5.3%
COc1ccc2c(c1OC)C(=O)OC2[C@H]1c2c(cc3c(c2OC)OCO3)CCN1C (stereo not given in full) | – | -7.74%

test system: ECU; experiment: as above; conditions: P. falciparum in erythrocytes, SYBR Green DNA, 72 h; series mostly up to 28.7 µM; activity, negative = inhibition: at the top concentration
How it was run: as §1

SMILES | Potency | activity, negative = inhibition
COc1cccc2c1C(=O)c1c(O)c3c(c(O)c1C2=O)C[C@@](O)(C(=O)CO)C[C@@H]3O[C@H]1C[C@H](N)[C@H](OC2CCCCO2)[C@H](C)O1 (stereo not given in full) | 2000 nM (active) | –
CCCCCCCCCCCC(CC1OC(=O)C1CCCCCC)OC(=O)C(CC(C)C)NC=O (stereo not given) | 398 nM (active) | –
CCC(C(=O)O)C1CCC(C)C(C(C)C(O)C(C)C(=O)C(CC)C2OC3(C=CC(O)[C@@]4(CC[C@](C)(C5CC[C@@](O)(CC)C(C)O5)O4)O3)C(C)CC2C)O1 (stereo not given in full) | 1580 nM (active) | –
Nc1nc2c(c(=O)[nH]1)N(C=O)[C@H](CNc1ccc(C(=O)N[C@@H](CCC(=O)O)C(=O)O)cc1)CN2 | – | -2.08% [at 12.8 µM]
COc1ccc([C@@H]2CNC(=O)C2)cc1OC1CCCC1 | – | -0.03% [at 12.8 µM]
OCC(O)C(O)C(O)CO (stereo not given) | – | -2.23%
COc1ccc2c(c1OC)C(=O)OC2[C@H]1c2c(cc3c(c2OC)OCO3)CCN1C (stereo not given in full) | – | 6.16%
